The results in this text go back to ChEMBL document CHEMBL3433997, “St. Jude Leishmania screening dataset” (2016).

Format in all cases: functional
Assay [1] has as its target Solute carrier family 2, facilitated glucose transporter member 1 (Homo sapiens) (UniProt P11166). In words: ST_JUDE_LEISH: Cytotoxicity at 2uM final concentration against transgenic Leishmania Mexicana promastigotes LmGLUT1 that are glucose transport deficient and complemented with the human glucose transporter GLUT1. Activity is measured by DNA content using SYBR green in vitro.

Assay [2] has as its target Hexose transporter 1 (Plasmodium falciparum) (UniProt O97467). The assay is described as follows: ST_JUDE_LEISH: Cytotoxicity at 2uM final concentration against transgenic Leishmania Mexicana promastigotes LmPfHT that are glucose transport deficient and complemented with the Plasmodium falciparum hexose transporter. Activity is measured by DNA content using SYBR green in vitro.

Assay [3] deals with Glucose transporter (Leishmania mexicana) (UniProt O61059). In words: ST_JUDE_LEISH: Cytotoxicity at 2uM final concentration against transgenic Leishmania Mexicana promastigotes LmGT2 that are glucose transport deficient and complemented with the L. Mexicana glucose transporter 2. Activity is measured by DNA content using SYBR green in vitro.

Sequence of Solute carrier family 2, facilitated glucose transporter member 1 (Homo sapiens) (P11166 whole entry): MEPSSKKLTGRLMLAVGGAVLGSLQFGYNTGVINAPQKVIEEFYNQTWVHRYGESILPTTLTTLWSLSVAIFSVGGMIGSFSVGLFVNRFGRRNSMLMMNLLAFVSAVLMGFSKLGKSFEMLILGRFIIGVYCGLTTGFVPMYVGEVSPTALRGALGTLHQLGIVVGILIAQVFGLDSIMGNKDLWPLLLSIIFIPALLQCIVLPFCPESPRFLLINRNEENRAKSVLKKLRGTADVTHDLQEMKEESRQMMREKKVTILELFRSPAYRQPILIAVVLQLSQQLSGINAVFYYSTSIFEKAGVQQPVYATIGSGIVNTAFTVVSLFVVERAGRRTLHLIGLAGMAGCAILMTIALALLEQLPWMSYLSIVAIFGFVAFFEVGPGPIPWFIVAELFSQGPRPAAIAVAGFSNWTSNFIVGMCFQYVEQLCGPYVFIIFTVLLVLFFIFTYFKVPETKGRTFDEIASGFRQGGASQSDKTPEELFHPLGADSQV

Regarding `N#Cc1cc([N+](=O)[O-])ccc1-n1nc(-c2cccc(Cl)c2)n(CC2CCCO2)c1=S` (stereo not given), the inhibition was 2.07% in assay [1], 1.3% in assay [2] and -4.52% in assay [3].
For `Cc1nc(N)nc(N)c1OCCCOc1cccc(Cl)c1Cl`, the values for the inhibition in assay [1], in assay [2] and in assay [3] were 65.6%, 65.8% and 56.7%, respectively.
`Cc1ccccc1N1CCN(c2ccc(C(=O)Nc3ccccc3)cn2)CC1`: the inhibition in assay [1] was 9.19%; in assay [2] it was 7.8%; in assay [3] it was 3.84%.
For `Cc1cccc2nc(-c3ccc(-c4ccc(C(=O)NCCc5cn(C)cn5)cc4)s3)[nH]c12`, the results for the inhibition in assay [1], in assay [2] and in assay [3] were 4.34%, 5.34% and 2.6%, respectively.
For `CCOc1cc(C=Cc2nc(O)c3ccccc3n2)cc(Cl)c1O`, the inhibition in assay [1] came to 5.1%; in assay [2], 4.12%; in assay [3] it was 2.7%.
Consider `Cc1ccc(NC(=O)c2c(C)noc2-c2snnc2C)cc1`, for which the inhibition in assay [1] stood at 3.24%; in assay [2], 4.05%; in assay [3] it was 3.02%.
Turning to `COc1ccc2nccc([C@@H](O)CN3CCC(NC(=O)c4ccc(-c5ccccc5)s4)CC3)c2c1`, the inhibition was 9.94% in assay [1], 14.6% in assay [2] and 4.67% in assay [3].
The like results for `CCC(=O)OC(CCN(CC)CC)(c1ccccc1)c1ccccc1` were, in that order, 1.98%, 1.16% and 1.58%.
For the molecule `CCN(CC)CCCOc1ccc(Nc2nccc(-c3c(-c4cccc(NC(=O)c5c(F)cccc5F)c4)nn4ccccc34)n2)cc1F`, the figures for the inhibition in assay [1], in assay [2] and in assay [3] were 58%, 56.7% and 10.5%, respectively.
As for `CCc1ccc(C(=O)Nc2cccc(CN3CCCN(Cc4ccc(O)cc4)CC3)c2)cc1`, the inhibition in assay [1] was 2.88%; in assay [2], -2.75%; in assay [3], 3.01%.
Turning to `CCOC(=O)N1CCN(CCCNc2c3ccc(Cl)cc3nc3ccc(OC)cc23)CC1`, the inhibition was 4.11% in assay [1], 3.33% in assay [2] and 1.42% in assay [3].
As to `CCCCCN1CCCN(Cc2cccc(NC(=O)c3ccc(-c4ccccc4)cc3)c2)CC1`, the inhibition in assay [1] is -0.68%; in assay [2] it was -0.99%; in assay [3] it was 2.3%.
For the molecule `CC1CCN(c2nc(C(=O)Nc3ccc(F)cc3C(F)(F)F)c(C(C)C)s2)CC1`, the figures for the inhibition in assay [1], in assay [2] and in assay [3] were 1.3%, 2.16% and 2.29%, respectively.
Turning to `COc1ccc(Nc2nccc(NCCNC(=O)c3cc4ccccc4s3)n2)cc1`, the inhibition in assay [1] is 5.11%; in assay [2] it was 3.59%; in assay [3] it was -0.64%.
Take `NCCc1cccc(-c2cnc3[nH]cc(-c4ccc(C(=O)O)cc4)c3c2)c1`: the inhibition came to 0.56% in assay [1], 0.29% in assay [2] and 0.03% in assay [3].
On to `Cc1ccc(C2=NNC3(S2)C(=O)N(C)c2ccccc23)cc1` (stereo not given), for which the results for the inhibition in assay [1], in assay [2] and in assay [3] were 5.66%, 8.24% and 9.09%, respectively.
Regarding `CCN(CC)CCN(Cc1ccc(-c2ccc(C#N)cc2)cc1)C(=O)Cn1c(CCc2cccc(F)c2F)nc(=O)c2ccccc21`, the inhibition in assay [1] amounted to 2.37%; in assay [2], 0.54%; in assay [3], 3%.
The like results for `COc1cc2ccccc2c(OC)c1CCNCCCCNCCc1c(OC)cc2ccccc2c1OC` were, in that order, 10.9%, 12.1% and 14.6%.
Turning to `COc1cc(NC(=O)/C=C/c2ccccc2Cl)cc(OCCN2CCC(O)(c3ccccc3)CC2)c1`, the inhibition in assay [1] was determined as 6.07%; in assay [2], 3.45%; in assay [3] it was 4.61%.
Taken in the same sequence, the figures for `Cc1[nH]c(C)c(-c2ccc(OCc3ccccc3)cc2)c(=O)c1Br` were 5.62%, 1.22% and -2.04%.
Taken in the same sequence, the figures for `COc1ccc(CN2CCCN(Cc3cccc(NC(=O)c4ccc(-c5ccccc5)cc4)c3)CC2)cc1` were -0.75%, -1.14% and -4.3%.
Taken in the same sequence, the figures for `Cc1[nH]c(C)c(-c2ccc(OCCCc3ccccn3)cc2)c(=O)c1Br` were 8.98%, 6.12% and 8.48%.
Regarding `CCCCCN1CCCN(Cc2cccc(NC(=O)c3ccc(Cl)c(Cl)c3)c2)CC1`, the results for the inhibition in assay [1], in assay [2] and in assay [3] were -3.68%, 0.02% and 2.58%, respectively.
Take `O=C(/C=C/c1ccc([N+](=O)[O-])cc1)N1CCC(NS(=O)(=O)c2cccc(C(F)(F)F)c2)CC1`: the results for the inhibition in assay [1], in assay [2] and in assay [3] were 3.4%, 3% and 0.97%, respectively.
Taken in the same sequence, the figures for `COc1ccc(C(=O)N2CCC(C(=O)NC(C)c3ccc(-n4ccnc4)cc3)CC2)c2ccccc12` (stereo not given) were -1.06%, -0.1% and -0.59%.
In the case of `Cc1ccc(Cn2cnc(N3CC(C)NC(C)C3)cc2=O)cc1NC(=O)Nc1ccc(-c2ccccc2)cc1` (stereo not given), the values for the inhibition in assay [1], in assay [2] and in assay [3] were -0.2%, -0.46% and -0.19%, respectively.
Consider `COc1ccc2nccc(N3CCC(CCNCc4ccc5c(n4)NC(=O)CO5)CC3)c2c1`, for which the inhibition in assay [1] is 1.72%; in assay [2], 5.22%; in assay [3], -0.63%.
Regarding `COc1ccc2ncc(F)c(CCN3CC(O)C(CNCc4ccc5c(c4)OCCO5)C3)c2n1` (stereo not given), the inhibition is 6.54% in assay [1], 4.38% in assay [2] and -0.93% in assay [3].
The like results for `CC(C)(C)N1CCC(N(Cc2ccc(-c3ccc(C(F)(F)F)cc3)cc2)C(=O)Cn2c(CCc3cccc(F)c3F)cc(=O)c3cccnc32)CC1` were, in that order, -0.12%, -1.34% and -1.6%.
The like results for `N=C(N)Nc1nc(-c2cccc(NC(=O)NCc3ccc(OC(F)(F)F)cc3)c2)cs1` were, in that order, 1.51%, 0.95% and 0.07%.
Take `O=C(NOCCCCOc1ccc(Cl)c(Cl)c1)c1ccccc1`: the inhibition in assay [1] is -2.66%; in assay [2] it was -2.61%; in assay [3], -1.29%.
As for `CCN(CCCN1CCCCC1)c1cc(C)nc(Nc2cccc(C(F)(F)F)c2)n1`, the inhibition was -5.65% in assay [1], 2.63% in assay [2] and 11% in assay [3].
Regarding `Cc1ccc(C2CCN(CCCCNC(=O)c3ccc(NC(=O)c4ccc(Cl)cc4)cc3)CC2)c(C)c1`, the inhibition in assay [1] is -0.93%; in assay [2], -0.75%; in assay [3] it was -0.85%.
The like results for `COc1ccc(C(c2ccc(N(C)C)cc2)c2ccc(N(C)C)cc2)cc1` were, in that order, 95.3%, 94.5% and 84.9%.
`CC(=O)N(C)C1CCN(Cc2cccc(-c3ccc(-c4nc5cc(C(F)(F)F)ccc5[nH]4)cc3)c2)C1` (stereo not given): the inhibition in assay [1] was 2.39%; in assay [2] it was -4.29%; in assay [3], 3.1%.
